This is one part of a sample in which hits are shown more often than they occur.
HIV RNase H inh = HIV-1 RT RNase H inhibitors, primary screen, biochemical, fluorescence | inhibition, % at 10 µM | RT-RNase H RNA/DNA duplex cleavage | Gag-Pol polyprotein (Human immunodeficiency virus type 1 group M subtype B (isolate … | actives 1.9% (n = 65,000); in the data active = inhibition above about 50%
RmlCD inh mix = RmlC and RmlD coupled enzyme inhibitors, primary screen, biochemical, 384-well, compound mixtures, retest | RmlC/RmlD coupled enzyme inhibition, 384-well mixture HTS | inhibition, % at 5.5 µM | actives 0.39% (n = 110,000) | AID 1532, 2009; in the data active = inhibition above about 30%, passing the limit was not always enough
Hits are given with their value; i = inactive; ? = inconclusive; nt = not tested or not shown.

SMILES	HIV RNase H inh	RmlCD inh mix
CCC(C)C(NS(=O)(=O)c1ccc(C)cc1)C(=O)Oc1ccc2c3c(c(=O)oc2c1)CCC3 (stereo not drawn)	nt	i
CC(C)Oc1ccc2c3c(c(=O)oc2c1)CCC3	i	i
COC(=O)CC(=O)CSc1nc2c(cc1C#N)CCC2	i	77
COc1ccccc1-c1c(C)oc2cc(OC(=O)c3ccco3)ccc2c1=O	i	32
CCOC(=O)Nc1nnc(CCc2ccccc2)s1	i	i
N#CC1=C2SCN(c3ccccc3)CN2C(=O)CC1c1c(Cl)cccc1Cl (stereo not drawn)	i	i
Cc1cc(C)cc(SCc2noc(C(=O)NCCC(C)C)c2C(=O)NCCC(C)C)c1	nt	i
Cc1nc(NCCc2ccccc2F)c(C#N)c(C)c1[N+](=O)[O-]	nt	i
COc1ccc(-c2nnc(SCC(=O)c3cc(C)n(Cc4cccs4)c3C)o2)cc1	58	i
CSc1ccccc1NC(=O)COc1ccccc1Cl	nt	i
COc1ccccc1C1c2c(oc3ccc(Cl)cc3c2=O)C(=O)N1c1cc(C)on1 (stereo not drawn)	51	nt
N#CC1=C(N)Oc2cc3c(cc2C1c1ccc(Cl)cc1)OCO3 (stereo not drawn)	55	i
O=C(CSc1ccccn1)c1ccc(F)cc1	65	i
CCOC(=O)C1C(=O)NC(SC)=C(C#N)C1c1ccccc1F (stereo not drawn)	i	i
O=C1c2cccc3c(Cl)ccc(c23)C(=O)N1O	i	i
CCOC(=O)/C=C/S(=O)(=O)c1ccc(NC(C)=O)cc1	50	?
COc1ccc(-c2c(=O)n(OCc3ccccn3)c3ccccc3[n+]2[O-])cc1OC	56	i
Cc1coc2c(C)c3oc(=O)c4c(c3cc12)CCCC4	i	i
O=C(Nc1cccc(-c2cn3cccnc3n2)c1)c1ccco1	i	i
O=C(NCc1ccccc1)C1=C[C@H](C2CC2)C[C@H](OCCCCO)O1	nt	i
Cc1ccc(-c2nc3cccnc3o2)cc1NC(=O)COc1ccc(Cl)cc1C	53	i
CC1(C)Cc2ccccc2-c2nnc(-c3ccccn3)n21	i	i
Cc1oc2c(O)c(O)ccc2c(=O)c1-c1ccccc1	70	i
C=CC(=C)CC(NC)c1ccccc1 (stereo not drawn)	51	i
CN(CC(=O)Nc1sccc1C#N)C1CCCCC1	58	i
SMILES	HIV RNase H inh	RmlCD inh mix
Cc1c(Cl)c([N+](=O)[O-])nn1CC(=O)NC(C)C1CC2CCC1C2 (stereo not drawn)	nt	i
CCOC(=O)C(=CN(CCc1ccccc1)CC(=O)OC)C(=O)OCC	nt	i
O=C(Nc1ccc(N2CCOCC2)cc1)Nc1ccc2nc(-c3ccco3)c(-c3ccco3)nc2c1	68	i
Cc1cccc(OCCC(=O)NCC(c2ccco2)N2CCCCC2)c1 (stereo not drawn)	nt	i
CCOc1ccc2cc(C#N)c(SCC(=O)NC(C)CC)nc2c1 (stereo not drawn)	58	i
CC(C)=CCc1c(O)c(CC=C(C)C)c2c(c1O)-c1cc(O)c(O)cc1CC2	nt	i
CCn1c(C)c(C(C)=O)c(SC)nc1=S	nt	i
CCOc1cccc(-c2nnc3sc(C4CCCCC4)nn23)c1	59	i
CCCSc1nnc(Cn2c(=O)sc3ccccc32)n1C	i	i
COc1ccc(/C(O)=C2/C(=O)C(=O)N(CCCN(C)C)C2c2cccnc2)cc1 (stereo not drawn)	i	nt
CCC(c1nnc(SCC(=O)NCCc2ccc(Cl)cc2Cl)o1)N(C)C (stereo not drawn)	51	i
Cc1cc(=O)n2c(ccc3ccccc32)c1C#N	i	i
CC(=O)c1sc(N)c(C(=O)OC(C)C)c1C	nt	i
Cc1cc(NC(=O)c2cc(-c3ccc4c(c3)OCO4)on2)n(-c2ccccc2)n1	55	?
Cc1ccc(-c2nn(-c3ccccc3)cc2C2CC(c3cccs3)=NN2C(=O)CCCC(=O)O)cc1 (stereo not drawn)	nt	i
CC1(C)CC(=O)C2=C(C1)N(c1cccc(O)c1)C1=C(C2)C(=O)CC(C)(C)C1	i	39
Cc1ccc(N2C(N)=C(C#N)C(c3cccnc3)C3=C2CCCC3=O)cc1 (stereo not drawn)	i	nt
Cc1ccc(CN2CC(C(=O)O)CC2=O)cc1 (stereo not drawn)	nt	i
Cc1cc(C)c2nc(Nc3nc(C)cc(=O)[nH]3)nc(C)c2c1	i	nt
O=C(CSc1ncnc2c1oc1ccccc12)Nc1ccccc1C(F)(F)F	i	i
Cc1ccc(S(=O)(=O)N/N=C/c2ccc(OCC(=O)NC(C)C)cc2)cc1	nt	i
CCOC(=O)c1cnn(-c2ncnc3c2cnn3Cc2ccccc2)c1N	i	i
Cc1oc(/N=C/c2c(O)ccc3ccccc23)c(C#N)c1C	73	nt
O=C(Nc1ccccc1NC(=O)NC1CCCCC1)NC1CCCCC1	69	i
CN(C)CCCNc1oc(-c2ccccc2)nc1C#N	i	i
SMILES	HIV RNase H inh	RmlCD inh mix
CCOC(=O)N1CCN(c2cc3[nH]c(=S)[nH]c3cc2F)CC1	61	i
CCCC1(C(=O)OCC)NC(c2ccc(OC)cc2OC)C2C(=O)N(c3ccc4c(c3)OCCO4)C(=O)C21 (stereo not drawn)	nt	i
CCn1c(SCC(=O)Nc2nccs2)nnc1-c1cc2cccc(OC)c2o1	i	i
CCCCc1nc2ccccc2c(=O)n1NC(=O)c1c(O)c2c(n(CC(C)C)c1=O)CCCC2	52	i
CC(C)Cn1c2c(c(O)c(C(=O)Nc3ncccc3O)c1=O)CCCC2	i	i
Cc1c(Cc2ccccc2)c(=O)oc2cc(OC(=O)c3ccccc3)ccc12	nt	i
Cc1ccc(-c2nc3cccnc3o2)cc1NC(=O)COc1ccc(C(C)(C)C)cc1	nt	i
CCOC(=O)Nc1nnc(-c2ccc(OC)c(OC)c2)s1	i	31
Cc1cccn2c(=O)c3cc(C#N)c(=NC(=O)c4ccncc4)n(CCCOC(C)C)c3nc12	i	?
CCCCNC(=O)c1cn(-c2ccc(OCC)cc2)c(=O)c2cc(OC)c(OC)cc12	nt	i
CCn1c(COc2ccc3c(c2)OCO3)nnc1SCC(=O)c1ccc(Cl)cc1	nt	i
N=c1c(C(=O)NCc2ccc(F)cc2)cc2c(=O)n3ccccc3nc2n1CCCN1CCOCC1	i	31
C=CCn1c(SCCN2CCOCC2)nc2c1c(=O)[nH]c(=O)n2C	i	i
C=CCOC(=O)C1=C(C)NC(SCC(=O)N(CC)CC)=C(C#N)C1c1ccccc1 (stereo not drawn)	i	nt
COc1cccc(-n2nnnc2SCC(=O)c2ccc(NC(C)=O)cc2)c1	i	i
CCOc1ccccc1C(=O)N(Cc1ccccc1)Cc1cc2cc3c(cc2[nH]c1=O)OCCO3	nt	i
CCC(=O)Nc1cccc(C2=NOC3(C2)C[C@H](C(N)=O)N(C(=O)CC#N)C3)c1 (stereo partly drawn)	nt	i
COc1ccc(-c2nnc(SCC(=O)c3cccs3)o2)cc1	i	i
CCCC(=O)Nc1cc(-c2cn3cccnc3n2)ccc1OC	i	i
CCOc1ccccc1N1CCN(Cc2cccc(OC)c2OC)CC1	i	i
COc1cccc2cc(-c3nnc(SCC(=O)Nc4cc(C(F)(F)F)ccc4Cl)n3N)oc12	64	i
COCCNC(=O)CSc1nc(-c2ccccc2)cs1	nt	i
CCCCOC(=O)Nc1ccccc1C(N)=O	i	i
COc1ccc(CCC(=O)Nc2ccc(-c3noc(-c4ccc(OC)c(OC)c4)n3)cc2)cc1	61	i
CCCc1cc(-n2cnc3ccccc32)n2c(nc3ccccc32)c1C#N	nt	i
CCCCCn1c(=O)c(C(=O)Nc2ccncc2)c(O)c2ccccc21	83	nt
S=c1[nH]nc(COc2ccccc2)n1/N=C/C(Cl)=C/c1ccccc1	nt	i

Source: PubChem BioAssay
